# Most compounds without a hit are left out; they make up all but 18% or so of the library.
# IL-1B inflam inh – inflammasome signaling inhibition, IL-1 beta readout; THP-1 LPS/ATP IL-1B secretion, AlphaLISA, 16 h; stronger effect = lower value; activity change, % at 57.5 µM; hit rate 4.7% among 360,000; AID 743279; in the data active = activity change below about -50%; inconclusive = mostly about -30% to -49%
#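 THP-1 cells pretreated 1 hr with compounds (up to 57.5 uM final), then stimulated with LPS (250 ng/mL final) plus ATP (1.25 mM final); secreted IL-1B measured by AlphaLISA after 16 hr, decreased signal indicating inhibition.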
# CtBP-E1A inh – inhibitors of CtBP/E1A interaction; AlphaScreen GST-E1A/His-CtBP binding, 1536-well; stronger effect = lower value; activity change, % (no concentration beside the values); hit rate 0.49% among 340,000; AID 651724; in the data active = activity change below about -65%; inconclusive = mostly about -30% to -63%
#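 Homogeneous bead-based format: GST-tagged E1A captured on glutathione donor beads, His-tagged CtBP on nickel acceptor beads; compounds precede bead addition by 2 h at 37 °C.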
# Six1-Eya2 inh – inhibitors of human Six1/Eya2 interaction | AID 651725 | Q15475+O00167 | activity change, % (concentration not given with the values) | hit rate 0.56% among 360,000 | AlphaScreen GST-Six1/His-Eya2 binding, biochemical; stronger effect = lower value; in the data active = activity change below about -65%; inconclusive = mostly about -30% to -63%
# Target sequence (O00167 whole entry, looked up): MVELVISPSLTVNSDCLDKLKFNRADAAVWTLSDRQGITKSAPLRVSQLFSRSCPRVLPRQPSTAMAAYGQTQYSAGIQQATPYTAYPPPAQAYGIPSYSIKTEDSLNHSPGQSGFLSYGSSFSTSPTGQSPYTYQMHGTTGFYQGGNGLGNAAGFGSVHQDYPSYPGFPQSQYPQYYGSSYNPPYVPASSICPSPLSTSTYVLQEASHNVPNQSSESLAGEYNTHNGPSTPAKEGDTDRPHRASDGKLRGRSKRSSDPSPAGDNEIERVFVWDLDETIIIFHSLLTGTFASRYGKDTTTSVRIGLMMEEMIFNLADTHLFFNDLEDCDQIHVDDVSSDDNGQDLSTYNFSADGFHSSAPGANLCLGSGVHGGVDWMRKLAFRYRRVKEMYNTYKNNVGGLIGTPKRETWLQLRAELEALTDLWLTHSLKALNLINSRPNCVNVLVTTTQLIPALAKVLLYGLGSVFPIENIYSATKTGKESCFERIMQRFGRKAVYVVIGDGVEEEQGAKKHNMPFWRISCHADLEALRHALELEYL
# Target sequence (Q15475 whole entry, looked up): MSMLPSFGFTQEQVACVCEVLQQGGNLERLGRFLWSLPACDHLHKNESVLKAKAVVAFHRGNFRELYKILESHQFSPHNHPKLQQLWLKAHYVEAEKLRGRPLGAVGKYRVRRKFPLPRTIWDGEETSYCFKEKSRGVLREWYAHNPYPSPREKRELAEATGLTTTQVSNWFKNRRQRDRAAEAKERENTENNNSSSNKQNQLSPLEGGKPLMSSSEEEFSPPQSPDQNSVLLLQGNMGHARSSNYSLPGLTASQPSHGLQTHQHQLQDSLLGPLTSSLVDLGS
#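 Six1/Eya2 binding was read as AlphaScreen signal after compounds were pinned into GST-Six1 plus His-tagged Eya2 (5X stock 250/500 nM) in pH 8.0 Tris/NaCl/TCEP buffer, beads added, then incubated 1 h, 37 C, dark.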
# TDP1 block – inhibitors of human tyrosyl-DNA phosphodiesterase TDP1; recombinant TDP1, AlphaScreen DNA substrate cleavage; Potency, µM (top dose mostly 130 µM), for the others: at the highest dose activity change, negative = inhibition, most hits filed as inhibitors; hit rate 0.28% among 350,000; AID 485290; note: potency is the fitted concentration of half-maximal effect; nearly all actives have a fitted effect of over 40% in size
#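 Recombinant E. coli-expressed Tdp1 (1 nM) preincubated with compound 15 min at RT, then 5'-biotin/3'-phosphotyrosine-FITC DNA substrate (15 nM) added for 5 min. AlphaScreen beads (10 ug/ml) added, 10 min RT; tyrosine-FITC cleavage read as signal loss.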
# DT40 TDP1 CPT – DT40-hTDP1 cell growth loss with CPT; Potency, µM (titrated, usually from 46.2 µM), for the others: top-dose activity change, negative = growth inhibition, most hits filed as inhibitors; chicken DT40 Tdp1-/-;hTDP1 cells + 20 nM CPT, ATP luminescence, 48 h; AID 686979; hit rate 12% among 420,000; note: potency is the fitted concentration of half-maximal effect; nearly all actives have a fitted effect of over 55% in size
#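 Cell growth measured by CellTiter-Glo luminescence after a minimum 48 h, 37 C compound exposure with 20 nM CPT in Tdp1-knockout DT40 cells stably expressing hTDP1, seeded 400/well; qHTS titration format.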
# DT40 TDP1 no CPT – qHTS for Inhibitors of human tyrosyl-DNA phosphodiesterase 1 (TDP1): qHTS in cells in absence of CPT. hit rate 15% among 420,000. AID 686978, 2013. DT40 Tdp1-/- hTDP1 cells, no CPT, ATP luminescence, 48 h. Potency, µM (top dose mostly 46.2 µM), without a hit: top-dose activity change, negative = growth inhibition, most hits filed as inhibitors; note: potency is the fitted concentration of half-maximal effect; nearly all actives have a fitted effect of over 55% in size
#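 Seeded 400 DT40-hTDP1 cells/well (vehicle DMSO, no 20 nM CPT); pinned compounds; ≥48 hr at 37 °C; CellTiter-Glo luminescence as viability measure.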
# * marks the source's active call; other numbers are inactive results; ? = inconclusive; . = no result shown; [ ] = another dose, or the depositor's remark. Unless noted, calls come from the whole dose curve; as a rule, active = well fitted curve in the direction sought with a large enough effect; inconclusive = small, poorly fitted or top-dose-only effect, or another doubt; inactive = no such curve, though single readings can be large; an effect the other way counts as inactive or inconclusive. % is set by controls: 0 for no effect and ±100 for the full control effect.
SMILES,IL-1B inflam inh,CtBP-E1A inh,Six1-Eya2 inh,TDP1 block,DT40 TDP1 CPT,DT40 TDP1 no CPT
CCOC(=O)[C@]12Cc3ccccc3[C@H]1N(C(C)C)C(=O)c1cc(OC)ccc12,-116*,3,-4,.,23µM*,15µM*
CCCCCCC(=O)CCCCCC/C=C/C[C@@H](O)[C@H](O)[C@@](N)(CO)C(=O)O,.,.,.,9%,?,?
COC(=O)C1=C(c2cccc(Cl)c2)C[C@@H]2CC[C@H]1N2C(=O)N1CCCC1,5,1,18,1%,8.2µM*,7.3µM*
O=C(O)[C@@H]1C[C@H]2C[C@@H](CP(=O)(O)O)CC[C@H]2CN1,.,.,.,-7%,12%,-12%
C[C@@H]1O[C@@H](O[C@@H]2C=C3CC[C@@H]4C(CC[C@]5(C)[C@@H](c6ccc(=O)oc6)CC[C@]45O)[C@@]3(C)CC2)[C@H](O)[C@H](O)[C@H]1O (some centres undefined),-56*,-15,-9,0%,0.16µM*,0.16µM*
O=C1N[C@@H](Cc2ccccc2)C(=O)N2[C@H]1C[C@H]1c3ccccc3N(OOSc3ccccc3)[C@H]12,54,2,1,.,21µM*,16µM*
CCOC(=O)[C@@H]1[C@H]2COc3ccc(Br)cc3[C@@H]2N2C(=O)N(c3cccc(C)c3)C(=O)[C@]12C,15,-4,-1,.,?,-14%
COc1cc2c(cc1O)[C@H]1Cc3ccc(OC)c(O)c3CN1CC2,.,.,.,11%[21 µM],.,.
Cc1cccn2c(=O)c3c(nc12)N1CCC(Cc2ccccc2)CC1C1(C3)C(=O)N(C)C(=O)N(C)C1=O (centres undefined),-20,3,0,0%,18µM*,?
CC(=O)Nc1ccc([As](=O)(O)c2ccc([N+](=O)[O-])cc2)cc1,27,6,3,-1%,8%,1%
O=C(NCNC(=O)N[C@H]1C(=O)NC(=O)N1CO)N[C@H]1C(=O)NC(=O)N1CO,.,.,.,3%[21 µM],.,.
CCCC1(CCC)C(=O)NC(=NCc2ccccc2)NC1=O,21,4,5,3%,10µM*,13µM*
Oc1ccc2c3c1O[C@H]1[C@H](O)CC[C@@]4(O)[C@@H](C2)N(CC2CC2)CC[C@]314,.,.,.,8%,.,.
C[C@@H]1CC[C@H]2[C@@H](C)C(=O)O[C@@H]3OC4(C)CC[C@@H]1C32OO4 (some centres undefined),.,.,.,7%,.,.
COc1ccc(-c2nnc3n2N(C(C)=O)C(c2ccc(Cl)c(Cl)c2)=C(C(C)=O)S3)cc1,.,.,.,-5%,3.3µM*,4.1µM*
Cc1ccc(S(=O)(=O)N(C)C[C@H]2Oc3cc(Br)ccc3S(=O)(=O)N([C@H](C)CO)C[C@@H]2C)cc1,0,-5,1,.,12%,9%
CC1(C)CC(CCNCc2ccc3c(c2)OCO3)(Cc2ccccc2)CCO1 (centres undefined),-96*,2,-1,-1%,?,18µM*
COc1nc(NC(C)C)nc(N(C#N)CN2C(=O)c3ccccc3S2(=O)=O)n1,?,6,2,9%,23µM*,-82%
COc1ccc2[nH]c(C)c(CCNCc3cccnc3)c2c1,-5,-13,-1,5%,1%,10%
CCCNC(=O)c1c(N)n(CC2CCCO2)c2nc3ccccc3nc12 (centres undefined),-27,32,35,0%,?,21µM*
CC(=O)Nc1c2sscc-2n(C)c1=O,.,.,.,0%,.,.
CC1=CC(=O)C2=C(C)CC(O)C3C(C)C(=O)OC3C12 (centres undefined),-4,-2,0,4%,1%,1%
COc1ccc(C2SCC(=O)Nc3c2c(C)nn3-c2ccccc2)cc1 (centres undefined),6,-1,-14,6%,-24%,?
COc1ccc2c(c1)CC1(CN2C)C(=O)NC(=O)N(CCc2ccccc2)C1=O (centres undefined),21,-2,-2,10%,?,5.8µM*
O=C1NC(=O)N(CCc2ccc(F)cc2)C(=O)/C1=C/c1ccco1,-53*,-5,?,.,?,?
SMILES,IL-1B inflam inh,CtBP-E1A inh,Six1-Eya2 inh,TDP1 block,DT40 TDP1 CPT,DT40 TDP1 no CPT
c1ccc(N2CCCC3(CCNCC3)C2)nc1,.,.,.,.,?,16µM*
COP(=O)(OC)OC=C(Cl)Cl,.,.,.,12%,?,12µM*
O=C1NCN(c2ccccc2)C12CCN(C(CCc1ccccc1)c1nnnn1C1CCCCC1)CC2 (centres undefined),-56*,-11,-10,.,?,?
O=C1CC[C@@]2(O)[C@H]3Cc4ccc(O)c5c4[C@@]2(CCN3CC2CC2)[C@@H]1O5,.,.,.,13%[56.1 µM],12%,-7%
COC(=O)C1=C(c2ccc(OC)c(OC)c2)C[C@@H]2CC[C@H]1N2C(=O)N1CCc2cc(OC)c(OC)cc2C1,-4,-9,-8,4%,?,?
COc1cc2nc(N3CCCN(C)CC3)nc(N(C)C3CCN(C)CC3)c2cc1OC,.,.,.,.,6.3µM*,6.3µM*
COc1ccc(OC)c(-n2c(O)c(C=NCCN3CCNCC3)c(=O)[nH]c2=S)c1,0,8,3,.,-4%,7%
CC12CCC(=O)C=C1CCC1C2CCC2(C)C1CCC2(O)CC#N (centres undefined),-1,14,3,.,-18%,?
COP(=O)(OC)C(NC(=O)/C=C/c1ccccc1)C(Cl)(Cl)Cl (centres undefined),?,.,1,-5%,0%,-24%
N#Cc1ccc(CN2CCCC3(CCN(C(=O)Oc4ccccc4)CC3)C2)cc1,.,.,.,.,-15%,-25%
COc1ccc(C2C=C(c3ccccc3)Nc3nc(NC(=O)/C=C/c4ccccc4Cl)nn32)cc1 (centres undefined),.,.,.,14%,5.2µM*,3.7µM*
NC(=O)c1cc([N+](=O)[O-])cc([N+](=O)[O-])c1,27,5,-4,4%,?,?

# Bioassay records from PubChem BioAssay.
